# Results: PubChem BioAssay (Tox21)
# Results filed as inconclusive are left out. A call without a number means that no potency is given here. Unmarked numbers belong to inactive results. Calls of active or inactive are those of the source. Calls come from the whole dose curve; as a rule, active = well fitted curve in the direction sought with a large enough effect in the repeat runs; inconclusive = weak or mixed curves; inactive = no such curve, though single readings can be large; an effect the other way counts as inactive or inconclusive.
# Legend:
# [1] = target: Nuclear receptor subfamily 1 group I member 2 (Rattus norvegicus) (UniProt Q9R1A7); assay: Rat pregnane X receptor (rPXR) activation by small molecules, qHTS assay (AID 1346983); settings: rPXR luciferase reporter cells, One-Glo luminescence, 24 h; active compounds read high; note: nearly all actives have a fitted effect of over 20% in size
# Nuclear receptor subfamily 1 group I member 2 (Rattus norvegicus), sequence (Q9R1A7 whole entry, looked up): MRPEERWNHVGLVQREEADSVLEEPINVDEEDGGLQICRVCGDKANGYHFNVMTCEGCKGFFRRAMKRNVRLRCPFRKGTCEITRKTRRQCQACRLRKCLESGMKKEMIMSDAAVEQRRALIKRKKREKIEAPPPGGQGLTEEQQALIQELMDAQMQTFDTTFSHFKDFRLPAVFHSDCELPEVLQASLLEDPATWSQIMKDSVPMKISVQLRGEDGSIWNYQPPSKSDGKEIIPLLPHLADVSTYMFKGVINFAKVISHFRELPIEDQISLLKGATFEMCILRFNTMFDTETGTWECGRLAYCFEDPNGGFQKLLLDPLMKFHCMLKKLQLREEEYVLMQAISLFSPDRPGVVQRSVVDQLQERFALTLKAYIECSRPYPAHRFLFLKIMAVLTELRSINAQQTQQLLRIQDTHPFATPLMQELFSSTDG
# Outline: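 Cell-based rPXR activation assay: rPXR cells, 2,000 per well, rested 5hr at 37 C, then exposed to compounds in DMSO for 24 hr at 37 C. Luciferase activity read by One-Glo luminescence after 30 min at room temperature.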
# [2] = target: Nuclear receptor subfamily 1 group I member 2 (Homo sapiens) (UniProt O75469); assay: CYP3A4 induction through human pregnane X receptor (PXR) by small molecules, qHTS assay (AID 1346984); settings: DPX-2 HepG2 PXR, CYP3A4-luciferin luminescence, 24 h; series mostly up to 46.1 µM; note: nearly all actives have a fitted effect of over 40% in size
# Outline: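 DPX-2 reporter cells; 24h cpd, 37C; Luciferin-IPA 3uM final x3h; One-Glo 30 min RT; lumi read.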
# [3] = target: Nuclear receptor subfamily 1 group I member 2 (Homo sapiens) (UniProt O75469); assay: Human pregnane X receptor (PXR) activation by small molecules, qHTS assay (AID 1346985); settings: DPX-2 HepG2 CYP3A4-luciferase, 24 h; series mostly up to 38.3 µM; note: nearly all actives have a fitted effect of over 40% in size
# Outline: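 DPX-2 cells (HepG2 co-transfected with a PXR response element and a CYP3A4-promoter luciferase construct) were seeded at 2,000 per well, rested 5 hr at 37C, then exposed to DMSO-dissolved compounds for 24 hr. Activation was read as luciferase luminescence.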
# [4] = target: Cytochrome P450 2D6 (Homo sapiens) (UniProt P10635); assay: Cytochrome P450 Family 2 Subfamily D Member 6 (CYP2D6) small molecule antagonists: luciferase reporter qHTS assay (AID 1671196); settings: P450-Glo CYP2D6 enzyme assay, luciferin luminescence, 1 h; series mostly up to 115 µM; note: nearly all actives have a fitted effect of over 50% in size; note: potency is the fitted concentration of half-maximal effect
# Cytochrome P450 2D6 (Homo sapiens), sequence (P10635 whole entry, looked up): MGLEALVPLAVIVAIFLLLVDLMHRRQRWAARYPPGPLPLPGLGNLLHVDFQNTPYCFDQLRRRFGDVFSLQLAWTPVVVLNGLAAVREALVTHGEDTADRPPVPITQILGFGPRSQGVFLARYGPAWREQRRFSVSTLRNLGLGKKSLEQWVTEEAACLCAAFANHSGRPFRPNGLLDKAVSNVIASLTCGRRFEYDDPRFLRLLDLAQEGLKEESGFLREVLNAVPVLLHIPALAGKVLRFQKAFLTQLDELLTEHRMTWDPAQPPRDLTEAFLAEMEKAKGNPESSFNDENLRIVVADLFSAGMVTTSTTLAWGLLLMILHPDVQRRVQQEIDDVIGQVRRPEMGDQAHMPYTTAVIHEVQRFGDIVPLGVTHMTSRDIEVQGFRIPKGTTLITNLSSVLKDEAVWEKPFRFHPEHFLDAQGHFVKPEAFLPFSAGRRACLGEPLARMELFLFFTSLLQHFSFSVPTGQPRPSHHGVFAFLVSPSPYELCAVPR
# Outline: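 Inhibition of CYP2D6 was gauged by loss of luminescence, since light produced tracks the luciferin generated from a proluciferin substrate. A 10 min room-temperature preincubation preceded 1 h NADPH-supported turnover.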
# [5] = target: Cytochrome P450 2C19 (Homo sapiens) (UniProt P33261); assay: Cytochrome P450 Family 2 Subfamily C Member 19 (CYP2C19) small molecule antagonists: luciferase reporter qHTS assay (AID 1671197); settings: P450-Glo CYP2C19 enzyme, luciferin luminescence, 1 h; series mostly up to 115 µM; note: nearly all actives have a fitted effect of over 65% in size; note: potency is the fitted concentration of half-maximal effect
# Cytochrome P450 2C19 (Homo sapiens), sequence (P33261 whole entry, looked up): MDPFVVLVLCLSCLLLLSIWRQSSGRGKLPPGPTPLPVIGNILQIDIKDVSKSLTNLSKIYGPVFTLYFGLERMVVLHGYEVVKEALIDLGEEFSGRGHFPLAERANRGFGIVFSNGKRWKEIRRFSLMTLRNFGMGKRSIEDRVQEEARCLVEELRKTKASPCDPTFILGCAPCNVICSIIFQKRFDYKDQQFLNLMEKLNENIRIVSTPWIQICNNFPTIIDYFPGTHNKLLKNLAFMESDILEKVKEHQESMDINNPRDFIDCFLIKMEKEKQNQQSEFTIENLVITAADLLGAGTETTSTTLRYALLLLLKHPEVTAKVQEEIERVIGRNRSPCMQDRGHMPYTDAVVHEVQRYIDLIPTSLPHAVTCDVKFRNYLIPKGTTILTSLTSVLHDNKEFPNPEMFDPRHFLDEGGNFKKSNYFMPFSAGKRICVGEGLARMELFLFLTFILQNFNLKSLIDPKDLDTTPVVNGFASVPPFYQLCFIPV
# Outline: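 Quantitative high-throughput screen of the Tox21 library using CYP2C19 with proluciferin substrate. Reaction: NADPH regeneration, 37C, 1 h, after 10 min compound preincubation at room temperature. Readout: luminescence.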
# [6] = target: Cytochrome P450 2C9 (Homo sapiens) (UniProt P11712); assay: Cytochrome P450 Family 2 Subfamily C Member 9 (CYP2C9) small molecule antagonists: luciferase reporter qHTS assay (AID 1671198); settings: P450-Glo CYP2C9 enzyme assay, luciferin luminescence; series mostly up to 115 µM; note: nearly all actives have a fitted effect of over 50% in size; note: potency is the fitted concentration of half-maximal effect
# Cytochrome P450 2C9 (Homo sapiens), sequence (P11712 whole entry, looked up): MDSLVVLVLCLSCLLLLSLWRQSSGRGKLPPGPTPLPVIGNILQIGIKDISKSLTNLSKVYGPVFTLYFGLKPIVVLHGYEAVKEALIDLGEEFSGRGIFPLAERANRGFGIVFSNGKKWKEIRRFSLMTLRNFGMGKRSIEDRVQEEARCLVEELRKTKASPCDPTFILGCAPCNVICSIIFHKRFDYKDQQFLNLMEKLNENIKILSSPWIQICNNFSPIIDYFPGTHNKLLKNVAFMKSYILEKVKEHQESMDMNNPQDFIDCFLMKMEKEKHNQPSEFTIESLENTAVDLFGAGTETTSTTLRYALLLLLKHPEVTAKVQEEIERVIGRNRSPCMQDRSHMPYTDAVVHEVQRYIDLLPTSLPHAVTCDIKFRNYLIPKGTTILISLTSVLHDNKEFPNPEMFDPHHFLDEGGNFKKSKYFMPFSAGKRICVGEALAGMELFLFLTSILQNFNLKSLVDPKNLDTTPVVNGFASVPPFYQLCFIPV
# Outline: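 P450-Glo proluciferin substrate with CYP2C9 enzyme; 10 min RT preincubation, then NADPH regeneration 1 h at 37C; luciferin detection reagent 20 min RT, luminescence in relative luminescence units.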
# [7] = target: Cytochrome P450 1A2 (Homo sapiens) (UniProt P05177); assay: Cytochrome P450 Family 1 Subfamily A Member 2 (CYP1A2) small molecule antagonists: luciferase reporter qHTS assay (AID 1671199); settings: P450-Glo CYP1A2 enzyme, luciferin luminescence, 1 h; series mostly up to 115 µM; note: nearly all actives have a fitted effect of over 50% in size; note: potency is the fitted concentration of half-maximal effect
# Cytochrome P450 1A2 (Homo sapiens), sequence (P05177 whole entry, looked up): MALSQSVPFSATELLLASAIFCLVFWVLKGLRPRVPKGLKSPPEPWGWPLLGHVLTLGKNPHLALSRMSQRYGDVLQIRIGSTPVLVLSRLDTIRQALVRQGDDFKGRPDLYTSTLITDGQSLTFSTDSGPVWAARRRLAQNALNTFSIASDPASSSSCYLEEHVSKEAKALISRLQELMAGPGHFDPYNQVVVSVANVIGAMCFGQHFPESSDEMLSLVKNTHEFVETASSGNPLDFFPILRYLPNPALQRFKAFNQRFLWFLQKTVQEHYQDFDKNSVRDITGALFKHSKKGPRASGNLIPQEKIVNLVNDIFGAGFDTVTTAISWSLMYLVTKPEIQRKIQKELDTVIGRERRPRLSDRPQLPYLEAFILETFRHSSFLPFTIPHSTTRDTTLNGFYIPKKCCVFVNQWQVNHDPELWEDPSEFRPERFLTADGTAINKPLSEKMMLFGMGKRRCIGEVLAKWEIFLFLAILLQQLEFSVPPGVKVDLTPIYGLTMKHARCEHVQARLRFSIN
# Outline: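 Signal from luciferin formed by CYP1A2 from a proluciferin substrate is read as luminescence, expressed in relative luminescence units. Compounds sit with enzyme 10 min, NADPH-driven reaction runs 1 h, all at room temperature.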
# [8] = target: Voltage-gated inwardly rectifying potassium channel KCNH2 (Homo sapiens) (UniProt Q12809); assay: Human Ether-a-go-go-Related Gene (hERG) channel small molecule antagonists: fluorescence cell-based qHTS assay (AID 1671200); settings: hERG-U2OS cells, FluxOR thallium flux fluorescence; series mostly up to 76.8 µM;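 note: hERG-expressing U2OS cells given a thallium stimulus after FluxOR II dye loading; nearly all actives have a fitted effect of over 50% in size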
# Voltage-gated inwardly rectifying potassium channel KCNH2 (Homo sapiens), sequence (Q12809 whole entry, looked up): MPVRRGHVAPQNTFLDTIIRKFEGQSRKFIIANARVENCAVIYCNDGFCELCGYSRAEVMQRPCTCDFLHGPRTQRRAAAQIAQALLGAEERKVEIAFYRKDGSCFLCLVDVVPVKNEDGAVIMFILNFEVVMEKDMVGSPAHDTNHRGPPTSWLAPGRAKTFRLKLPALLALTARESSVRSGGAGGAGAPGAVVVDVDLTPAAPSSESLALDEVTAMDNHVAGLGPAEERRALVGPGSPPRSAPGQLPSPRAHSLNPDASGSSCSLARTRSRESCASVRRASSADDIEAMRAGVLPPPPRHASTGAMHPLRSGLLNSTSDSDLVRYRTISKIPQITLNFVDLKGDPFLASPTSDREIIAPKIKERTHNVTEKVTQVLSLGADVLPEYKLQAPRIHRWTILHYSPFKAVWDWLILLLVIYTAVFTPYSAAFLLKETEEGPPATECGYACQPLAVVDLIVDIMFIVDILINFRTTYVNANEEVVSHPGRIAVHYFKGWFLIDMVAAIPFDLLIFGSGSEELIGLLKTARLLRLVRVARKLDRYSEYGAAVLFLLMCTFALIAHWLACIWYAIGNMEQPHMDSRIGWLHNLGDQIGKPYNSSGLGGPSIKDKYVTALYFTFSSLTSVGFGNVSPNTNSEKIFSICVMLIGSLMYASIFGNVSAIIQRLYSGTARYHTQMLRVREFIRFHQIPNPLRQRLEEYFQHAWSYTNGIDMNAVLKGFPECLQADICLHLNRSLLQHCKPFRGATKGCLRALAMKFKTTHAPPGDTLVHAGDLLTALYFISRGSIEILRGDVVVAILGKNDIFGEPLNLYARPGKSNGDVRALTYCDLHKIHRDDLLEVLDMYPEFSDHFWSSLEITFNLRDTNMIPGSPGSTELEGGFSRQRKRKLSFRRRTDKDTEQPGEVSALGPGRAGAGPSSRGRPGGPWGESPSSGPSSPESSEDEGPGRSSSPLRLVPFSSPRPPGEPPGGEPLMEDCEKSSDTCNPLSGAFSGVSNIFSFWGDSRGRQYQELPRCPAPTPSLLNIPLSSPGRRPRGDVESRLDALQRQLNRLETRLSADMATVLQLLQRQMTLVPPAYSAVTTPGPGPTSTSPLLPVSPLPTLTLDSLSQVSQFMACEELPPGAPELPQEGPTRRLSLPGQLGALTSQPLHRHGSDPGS
# Outline: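 Kinetic two-minute fluorescence traces, sampled at 1 s, were collected following thallium stimulus of U2OS cells (1000 per well) that had been cultured overnight at 37 C and loaded with FluxOR II.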
# [9] = target: Cytochrome P450 3A4 (Homo sapiens) (UniProt P08684); assay: Cytochrome P450 Family 3 Subfamily A Member 4 (CYP3A4) small molecule antagonists: luciferase reporter qHTS assay (AID 1671201); settings: P450-Glo CYP3A4 enzyme, luciferin luminescence, 1 h; series mostly up to 115 µM; note: nearly all actives have a fitted effect of over 50% in size
# Cytochrome P450 3A4 (Homo sapiens), sequence (P08684 whole entry, looked up): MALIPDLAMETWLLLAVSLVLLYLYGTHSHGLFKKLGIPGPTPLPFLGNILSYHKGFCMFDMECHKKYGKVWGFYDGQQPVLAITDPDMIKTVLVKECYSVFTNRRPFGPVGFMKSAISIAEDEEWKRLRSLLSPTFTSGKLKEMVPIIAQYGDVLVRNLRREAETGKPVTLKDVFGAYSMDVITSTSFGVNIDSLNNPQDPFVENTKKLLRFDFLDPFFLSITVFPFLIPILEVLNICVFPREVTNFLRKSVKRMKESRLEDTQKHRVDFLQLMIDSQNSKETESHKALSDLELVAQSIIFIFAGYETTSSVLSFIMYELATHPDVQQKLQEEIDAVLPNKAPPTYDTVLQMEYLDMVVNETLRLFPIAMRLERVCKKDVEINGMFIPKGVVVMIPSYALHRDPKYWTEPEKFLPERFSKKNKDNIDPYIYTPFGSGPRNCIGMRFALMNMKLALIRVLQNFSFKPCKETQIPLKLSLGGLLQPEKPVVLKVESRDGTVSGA
# Outline: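 Proluciferin-to-luciferin conversion by CYP3A4, NADPH-regenerated, 1 h RT; luminescence read as RLU. Ketoconazole as control.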
SMILES,max activation [1] [%],Potency [2],Potency [3],"activity change, negative = inhibition [4]","activity change, negative = inhibition [5]","activity change, negative = inhibition [6]","activity change, negative = inhibition [7]","activity change, negative = inhibition [8]","activity change, negative = inhibition [9]",Potency [4],Potency [5],Potency [6],Potency [7],Potency [8],Potency [9]
O=S(=O)(O)c1ccc2c(N=Nc3ccc(S(=O)(=O)O)c4ccccc34)c(O)c(S(=O)(=O)O)cc2c1,-9.86,inactive,inactive,-11.1% [at 10.5 µM],-14.2% [at 10.5 µM],-3.9% [at 10.5 µM],-17.3% [at 10.5 µM],1.92% [at 6.97 µM],1.51% [at 10.5 µM],–,–,–,–,–,–
c1ccc2c(CC3=NCCN3)cccc2c1,14.1,inactive,inactive,–,–,–,–,–,–,9.77 µM (active),inactive,inactive,inactive,inactive,inactive
Cn1c(=O)c2[nH]c(Br)nc2n(C)c1=O,-2.17,inactive,inactive,–,–,–,–,–,–,inactive,inactive,inactive,24.5 µM (active),inactive,inactive
CCNC(=O)NCc1cccc(Cl)c1,-1.55,inactive,inactive,–,–,–,–,–,–,inactive,inactive,inactive,inactive,inactive,–
CN(C)CCCO[C@@H]1[C@H]2OC(C)(C)O[C@H]2O[C@@H]1C(O)CO (stereo partly drawn),-3.96,inactive,inactive,–,–,–,–,–,–,inactive,inactive,inactive,inactive,inactive,inactive
CC1(C)Oc2ccc(C#N)cc2[C@@H](N2CCCC2=O)[C@@H]1O,0.645,inactive,inactive,–,–,–,–,–,–,inactive,inactive,–,–,inactive,inactive
O=NN(CCCl)C(=O)NC1CCCCC1,-2.8,inactive,inactive,–,–,–,–,–,–,inactive,inactive,inactive,inactive,inactive,inactive
N[C@@H](CSCCCO)C(=O)O,-2.52,inactive,inactive,-4.36% [at 23.6 µM],3.16% [at 23.6 µM],4.77% [at 23.6 µM],12.2% [at 23.6 µM],17.6% [at 15.8 µM],15.6% [at 23.6 µM],–,–,–,–,–,–
O=C(O)[C@H](O)c1ccccc1,-3.01,inactive,inactive,–,–,–,–,–,–,inactive,–,inactive,inactive,inactive,inactive
N#CCC(=O)NN,-4.95,inactive,inactive,–,–,–,–,–,–,inactive,–,inactive,inactive,inactive,inactive
O=C(NCN1CCOCC1)c1cnccn1,-1.75,inactive,inactive,–,–,–,–,–,–,inactive,inactive,inactive,inactive,inactive,inactive
CC(C)Cn1cnc2c1c(=O)n(C)c(=O)n2C,0.329,inactive,inactive,–,–,–,–,–,–,–,inactive,inactive,15.5 µM (active),inactive,inactive
COc1cc2c(cc1OC)C(=O)C(CC1CCN(Cc3ccccc3)CC1)C2 (stereo not drawn),-1.76,–,–,–,–,–,–,–,–,–,–,–,–,–,–
CC(C)(C)NC[C@H](O)COc1cccc2c1CCCC2=O,0.088,inactive,inactive,–,–,–,–,–,–,–,inactive,inactive,inactive,inactive,inactive
CN(C)CC/C=C1/c2ccccc2COc2ccc(CC(=O)O)cc21,-3.17,inactive,inactive,–,–,–,–,–,–,inactive,inactive,inactive,inactive,inactive,inactive
C#CCN[C@@H]1CCc2ccccc21,-3.04,inactive,inactive,–,–,–,–,–,–,27.5 µM (active),inactive,inactive,5.12 µM (active),inactive,inactive
CC(C)=CCC[C@@](C)(O)[C@H]1CC=C(C)CC1,1.39,inactive,inactive,–,–,–,–,–,–,inactive,8.71 µM (active),17.4 µM (active),–,inactive,–
CC1(C)O[C@H]2CC(=O)OC[C@]23[C@H]2CC[C@@]4(C)[C@H](c5ccoc5)OC(=O)[C@H]5O[C@]54[C@]2(C)C(=O)C[C@@H]13,5.81,inactive,inactive,–,–,–,–,–,–,inactive,inactive,inactive,inactive,inactive,–
CC(C)NCC(O)c1ccc2ccccc2c1 (stereo not drawn),-0.315,inactive,inactive,–,–,–,–,–,–,2.19 µM (active),inactive,inactive,15.5 µM (active),inactive,inactive
Cn1nnc2c(C(N)=O)ncn2c1=O,-4.63,inactive,inactive,–,–,–,–,–,–,inactive,inactive,inactive,inactive,inactive,inactive
CCCC(=O)Nc1ccc(OCC(O)CNC(C)C)c(C(C)=O)c1 (stereo not drawn),-1.06,inactive,inactive,–,–,–,–,–,–,–,inactive,–,–,inactive,inactive
CN(C)CCOC(=O)C(c1ccccc1)C1(O)CCCC1 (stereo not drawn),3.01,inactive,inactive,–,–,–,–,–,–,–,–,inactive,inactive,inactive,inactive
CC(=O)O[C@@H]1CC2CCC1(C)C2(C)C (stereo partly drawn),-1.62,inactive,inactive,–,–,–,–,–,–,–,inactive,inactive,inactive,inactive,inactive
